Cycloheximide cs: counter-screen for Shiga toxin inhibitors: cycloheximide protein synthesis inhibition. cell reporter, cycloheximide protein synthesis inhibition counterscreen. max response, %. 300,000 compounds, 12% hits; in the data active = max response mostly above about 13%, no sharp cut-off; inactive = mostly below about 14%; note: read at 38.3 µM for the half of the compounds with a filed dose; 0% is about no effect
Shiga toxin inh: inhibitors of Shiga toxin in Vero cells. inhibition, % at 38.7 µM. Vero cells, Shiga toxin protein synthesis inhibition reporter. 290,000 compounds, 9.2% hits; in the data active = inhibition mostly above about 28%, no sharp cut-off; inactive = mostly below about 43%; note: 0% is about no effect
Pf growth 48h: P. falciparum growth inhibition at 48 hours (one generation) | P. falciparum luciferase growth in erythrocytes, 48 h | Potency, µM (top dose mostly 28.7 µM), without a hit: at the highest dose activity change, negative = inhibition, hits mostly inhibitors | 310,000 compounds, 5.9% hits; note: potency is the fitted concentration of half-maximal effect; % is set by controls: 0 for no effect and ±100 for the full control effect
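Firefly luciferase activity from engineered P. falciparum reports growth; inhibitors lower the luminescent signal. Cultures contained 2% hematocrit erythrocytes at 0.1% final parasitemia.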
Pf growth 96h: P. falciparum growth inhibition at 96 hour, primary screen for plastid delayed-death inhibitors | P. falciparum luciferase reporter growth, 96 h | Potency, µM (doses to about 28.7 µM), without a hit: top-dose activity change, negative = inhibition, most hits filed as inhibitors | 320,000 compounds, 6.9% hits | AID 504834; note: potency is the fitted concentration of half-maximal effect; % is set by controls: 0 for no effect and ±100 for the full control effect
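Parasite growth measured via integrated firefly luciferase reporter in P. falciparum. Infected erythrocytes at 2% hematocrit, 0.05% parasitemia final were treated 96 hours at 37 C under 5% CO2, and luminescence was read.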
The depositor's hits bear a star; u = inconclusive; x = no result shown; [ ] = another dose, or the depositor's remark. Only some compounds are listed: those with a hit (about 21% of all), similar ones and a draw of the others. Unless noted, calls come from the whole dose curve; as a rule, active = well fitted inhibition curve with a large enough effect; inconclusive = small, poorly fitted or top-dose-only effect, or another doubt; inactive = no such curve, though single readings can be large or run the other way.

SMILES	Cycloheximide cs	Shiga toxin inh	Pf growth 48h	Pf growth 96h
Cc1cc(S(=O)(=O)N2CCCC(N(C)CCc3ccccn3)C2)c(C)cc1Cl (configuration not stated)	-3	-12	u	u
O=C(NCc1ccccc1)NC(O)C(Cl)(Cl)Cl (configuration not stated)	-2	-10	-1%	14%
Cc1c(C)n(C)c2ccc(C(=O)Nc3cccc4ccccc34)cc12	18	24	u	u
Cc1cc(CN(C)C(=O)c2ccc3nc(Cc4ccccc4F)oc3c2)on1	46*	75*	2%	u
Cc1ccc(NC2CCCN(C(=O)C3CCCC3)C2)cc1C (configuration not stated)	-2	-7	21%	13µM*
NC(=O)O	-6	2	x	x
CC(=O)c1ccc(OCc2ccccc2)c(C)c1O	29*	32	71%	57%
O=C(NCCSc1ccccc1)c1ccc(CN2CCOCC2)cc1	36*	62*	131%	3%
C/C(=N\NC(=O)c1sccc1C)c1cccnc1	41*	89*	47%	1%
CCN(CC)S(=O)(=O)c1ccc2oc(C(=O)NCCN3CCOCC3)c(C)c2c1	-1	-6	-21%	0%
CCCN1CCN(CCCNC(=O)c2ccc3nc(N4CCC(C)CC4)sc3c2)CC1	33*	47*	4%	u
Cc1c(C2Nc3ccccc3C(=O)N2O)cnn1C (configuration not stated)	17*	-2	30%	25%
COc1ccc2c(CSc3nnc(-c4cccnc4)n3-c3ccccc3F)cc(=O)oc2c1	-5	-7	u	6.6µM*
CCc1ccc(-c2cn3nc(-c4ccccc4)cnc3n2)cc1	25*	64*	43%	64%
O=C(O)c1cccc(N2C(=O)CSC2c2ccccc2)c1 (configuration not stated)	-4	-6	5%	u
O=C(NC1CCCC1)c1noc2c1CCCCC2	37*	152*	93%	58%
CC(=O)c1cn(CCOc2ccc(F)cc2)c2ccccc12	12*	x	u	u
Cc1nc2ncnn2c(N2CCC(C(=O)NC3CCCC3)CC2)c1Cc1ccccc1	-3	7	15µM*	45%
CCOc1cc(C(=O)N(C)CC(=O)Nc2cccc(F)c2)ccc1OCC(=O)N1CCOCC1	x	x	u	7%
CCCCSCc1[nH]c(=O)[nH]c1C(=O)CCCCC(=O)OCC	1	-5	-15%	-23%
C[C@]12C(=O)N(c3ccc(F)cc3)C(=O)N1[C@@H]1c3ccccc3OC[C@@H]1[C@H]2c1ccccc1	0	-2	-14%	u
C=CCOc1c(CNc2ncn[nH]2)cccc1OCC	5	0	-24%	9.3µM*
O=C(CCN1C(=O)/C(=C/c2ccc(F)cc2)SC1=S)N[C@@H](CO)Cc1ccccc1	-3	-12	35%	u
Cc1ncc(CN2CCC(CO)(CCc3ccccc3)CC2)s1	1	-8	u	u
COc1ccc(C(=O)NCCS(=O)(=O)N(C)C2CCCCC2)cc1	x	x	1%	u
SMILES	Cycloheximide cs	Shiga toxin inh	Pf growth 48h	Pf growth 96h
COc1cccc(CSc2nc(N)cc(N)n2)c1	14	4	21%	0%
O=c1c2cc(-c3ccccc3)sc2nc2n1CCC2	47*	103*	146%	182%
COc1ccccc1CNC(=O)C1=CCN(S(=O)(=O)c2ccc(C)cc2)CC1	-3	-8	-16%	-26%
CCN(CC)C(=O)C(=O)c1cccn1-c1cccc(OC)c1C#N	-1	-14	18%	11%
O=C(NC1CCCCNC1=O)c1ccccc1 (configuration not stated)	0	22	-1%	21%
COc1cccc(/C=N\NC(=O)c2ccc(C)nc2)c1	29*	46*	29%	u
COC(=O)CN1C(=O)Nc2ccc(Cl)cc2C1c1ccccc1 (configuration not stated)	-4	-6	u	20%
O=C1C2C3c4ccccc4C(c4ccccc43)C2C(=O)N1c1nc(-c2ccccc2)cs1 (configuration not stated)	-2	-15	-5%	7%
CCOCCn1c(=NC(=O)c2cc(Cl)sc2Cl)sc2cc(S(N)(=O)=O)ccc21	9	-13	7%	-7%
COc1ccc(OCC(=O)NC(=S)Nc2ccc(S(=O)(=O)Nc3cc(C)on3)cc2)cc1	1	-2	27%	-14%
Cc1ccc(S(=O)(=O)N2CCN(C3CCN(Cc4ccccc4)CC3)CC2)cc1	-4	-19	6%	-8%[5.75 µM]
O=C(Nc1nc2c(Br)cccc2s1)C1CC1	18*	11	34%	53%
